In PubChem BioAssay (NCI):
This is part of a sample that, as a whole, favours compounds with a hit. Of some 83,000 tested, about 20% had one in any assay.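 Results are percent growth after 48 hours of single-concentration exposure. 100 means growth as in untreated cells, lower positive values show inhibition; negative values down to -100 show cell death.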 The source made the active and inactive calls. Rule for the calls: active = growth percent below 10; inactive = the rest.

Legend:
Assay in all cases: NCI-60 one-dose screen, 48 h (100 = growth as untreated, 0 = no growth, -100 = all killed)
Conditions in all cases: 10 µM unless noted
NCI-H23 lung = test system: NCI-H23 lung
NCI-H322M lung = test system: NCI-H322M lung
HOP-62 NSCLC = test system: HOP-62 NSCLC
NCI-H460 lung = test system: NCI-H460 lung
HOP-92 NSCLC = test system: HOP-92 NSCLC
NCI-H522 lung = test system: NCI-H522 lung
A549/ATCC NSCLC = test system: A549/ATCC NSCLC
786-0 renal = test system: 786-0 renal
COLO 205 colon = test system: COLO 205 colon
DU-145 prostate = test system: DU-145 prostate
K-562 leukemia = test system: K-562 leukemia
MALME-3M melanoma = test system: MALME-3M melanoma
MDA-MB-231 breast = test system: MDA-MB-231 breast
RXF 393 renal = test system: RXF 393 renal
SF-268 CNS = test system: SF-268 CNS
SF-539 CNS = test system: SF-539 CNS
UACC-257 melanoma = test system: UACC-257 melanoma
M14 melanoma = test system: M14 melanoma
HCT-15 colon = test system: HCT-15 colon
SF-295 CNS = test system: SF-295 CNS

Measured: growth

CCOC(=O)c1c(Cl)c2c(n1Cc1ccccc1)-c1oncc1CCC2
inactive: NCI-H23 lung 86.9% | NCI-H322M lung 94% | HOP-62 NSCLC 80% | NCI-H460 lung 81% | HOP-92 NSCLC 84.7% | NCI-H522 lung 35.7% | A549/ATCC NSCLC 43% | 786-0 renal 83.1% | COLO 205 colon 56.9% | DU-145 prostate 103% | K-562 leukemia 18.6% | MALME-3M melanoma 42.3% | MDA-MB-231 breast 64.4% | RXF 393 renal 64.3% | SF-268 CNS 86.7% | SF-539 CNS 74% | UACC-257 melanoma 79.7% | M14 melanoma 55.3% | HCT-15 colon 36.1%

O=C(Nc1nc2c(s1)CCc1c-2c(Br)n(Cc2ccccc2)c1Br)c1ccccc1
active: MALME-3M melanoma -16.2%
inactive: NCI-H23 lung 79.9% | NCI-H322M lung 58.9% | HOP-62 NSCLC 32.8% | NCI-H460 lung 40.8% | HOP-92 NSCLC 31.2% | NCI-H522 lung 61.9% | A549/ATCC NSCLC 67.2% | 786-0 renal 56.7% | COLO 205 colon 72.7% | DU-145 prostate 74.5% | K-562 leukemia 56.8% | MDA-MB-231 breast 36.6% | RXF 393 renal 36.6% | SF-268 CNS 60.7% | SF-295 CNS 62.5% | SF-539 CNS 18.1% | UACC-257 melanoma 64.9% | HCT-15 colon 81.6%

O=C(Nc1ccc(I)cc1F)c1cc(Cl)ccc1O
active: NCI-H23 lung 1.96% | NCI-H322M lung 8.59% | HOP-62 NSCLC 2.14% | NCI-H460 lung 4% | HOP-92 NSCLC -15.8% | NCI-H522 lung -17.1% | A549/ATCC NSCLC 7% | 786-0 renal -7.97% | K-562 leukemia 8.14% | MALME-3M melanoma -28.9% | MDA-MB-231 breast -17.6% | RXF 393 renal 1.47% | SF-268 CNS 5.87% | SF-295 CNS -62.8% | SF-539 CNS 2.65% | UACC-257 melanoma -18.1% | M14 melanoma -22% | HCT-15 colon 2.58%
inactive: COLO 205 colon 42.8% | DU-145 prostate 13.8%

COc1ccccc1N1C(=N)S/C(=C\c2ccc(OCc3ccccc3F)cc2)C1=O
inactive: NCI-H23 lung 79.8% | NCI-H322M lung 81.6% | HOP-62 NSCLC 98.8% | NCI-H460 lung 77.4% | HOP-92 NSCLC 81.1% | NCI-H522 lung 65.7% | A549/ATCC NSCLC 80.3% | 786-0 renal 87.9% | COLO 205 colon 112% | DU-145 prostate 102% | K-562 leukemia 62.2% | MALME-3M melanoma 118% | MDA-MB-231 breast 51.4% | RXF 393 renal 65.8% | SF-268 CNS 82% | SF-295 CNS 95.1% | SF-539 CNS 106% | UACC-257 melanoma 90.9% | M14 melanoma 70.7% | HCT-15 colon 81.3%

NS(=O)(=O)c1ccc(CCN=C=S)cc1
inactive: NCI-H23 lung 32.7% | NCI-H322M lung 85.2% | HOP-62 NSCLC 101% | NCI-H460 lung 56.7% | HOP-92 NSCLC 23.4% | A549/ATCC NSCLC 71.5% | 786-0 renal 20.8% | MALME-3M melanoma 40.9% | MDA-MB-231 breast 15.6% | SF-268 CNS 53.3% | SF-295 CNS 105% | SF-539 CNS 37.2% | UACC-257 melanoma 24.7% | M14 melanoma 12.6%
active: NCI-H522 lung -69.8% | COLO 205 colon -36.7% | DU-145 prostate 6.92% | K-562 leukemia 5.24% | RXF 393 renal -36.3% | HCT-15 colon 0.368%

O=C(/C=C/c1ccccn1)c1ccc(OCc2nnc(-c3ccc(Cl)cc3)o2)cc1
active: 786-0 renal -49.9% | COLO 205 colon -40.1% | K-562 leukemia -28.1% | RXF 393 renal -71.7% | SF-539 CNS -4.02%
inactive: NCI-H23 lung 70% | NCI-H322M lung 52.7% | HOP-62 NSCLC 44.6% | NCI-H460 lung 42.4% | HOP-92 NSCLC 105% | NCI-H522 lung 63.7% | A549/ATCC NSCLC 34.1% | DU-145 prostate 23.8% | MALME-3M melanoma 60.4% | MDA-MB-231 breast 33.4% | SF-268 CNS 28.6% | UACC-257 melanoma 56.5% | M14 melanoma 31.1% | HCT-15 colon 18.9%

COc1ccc(/C=C2\SC(=Nc3ccccc3)NC2=O)cc1
active: NCI-H322M lung -53.9% | HOP-62 NSCLC -95.3% | NCI-H460 lung -79.4% | HOP-92 NSCLC -64.5% | NCI-H522 lung -85.6% | A549/ATCC NSCLC -74.8% | 786-0 renal -92.8% | COLO 205 colon -94.3% | DU-145 prostate -50.8% | K-562 leukemia -64.2% | MALME-3M melanoma -86% | MDA-MB-231 breast -83% | RXF 393 renal -95.5% | SF-268 CNS -82.5% | SF-539 CNS -96.2% | UACC-257 melanoma -91.8% | M14 melanoma -79.8% | HCT-15 colon -44.5%
inactive: NCI-H23 lung 21.6%

Clc1ccc(-c2nnc(COc3ccc(C4=NNC(c5ccco5)C4)cc3)o2)cc1 (configuration not stated)
inactive: NCI-H23 lung 61.5% | NCI-H322M lung 36.6% | HOP-62 NSCLC 105% | NCI-H460 lung 82.7% | HOP-92 NSCLC 76.8% | NCI-H522 lung 86.7% | A549/ATCC NSCLC 45.6% | 786-0 renal 89.5% | COLO 205 colon 105% | DU-145 prostate 94.8% | K-562 leukemia 80.7% | MALME-3M melanoma 109% | MDA-MB-231 breast 82.7% | RXF 393 renal 91.7% | SF-268 CNS 93.9% | SF-539 CNS 95.6% | UACC-257 melanoma 96.1% | M14 melanoma 88% | HCT-15 colon 58.8%

NCCOc1ccccc1/C=C1\c2ccccc2-c2ccc([N+](=O)[O-])cc21
inactive: NCI-H322M lung 51.1% | NCI-H522 lung 21.3% | MALME-3M melanoma 26% | MDA-MB-231 breast 17.9% | SF-268 CNS 18.1% | UACC-257 melanoma 63.9%
active: NCI-H23 lung 1.49% | HOP-62 NSCLC -71.1% | NCI-H460 lung -85.1% | HOP-92 NSCLC -1.14% | A549/ATCC NSCLC -74.6% | 786-0 renal -41.5% | COLO 205 colon -75.4% | DU-145 prostate -42.3% | K-562 leukemia -44.9% | RXF 393 renal 1.55% | SF-295 CNS 6.73% | SF-539 CNS 8.01% | M14 melanoma 0.981% | HCT-15 colon -52.7%

Brc1ccc(Oc2ccc(Nc3ncnc4onc(-c5ccccc5)c34)cc2)cc1
inactive: NCI-H23 lung 94.3% | NCI-H322M lung 110% | HOP-62 NSCLC 99.8% | NCI-H460 lung 103% | HOP-92 NSCLC 110% | NCI-H522 lung 97.8% | A549/ATCC NSCLC 95.5% | 786-0 renal 98.5% | COLO 205 colon 112% | DU-145 prostate 102% | K-562 leukemia 92.4% | MALME-3M melanoma 103% | MDA-MB-231 breast 98.3% | RXF 393 renal 103% | SF-268 CNS 96.7% | SF-295 CNS 92.2% | SF-539 CNS 96.2% | UACC-257 melanoma 98% | M14 melanoma 98.3% | HCT-15 colon 103%

O=c1cc(NC2CCN(CCCc3ccccc3)CC2)c2cc(Cl)ccc2o1
active: NCI-H23 lung -1.92% | NCI-H322M lung 0.794% | HOP-62 NSCLC 0.321% | NCI-H460 lung -6.31% | HOP-92 NSCLC -26.1% | NCI-H522 lung -31.2% | A549/ATCC NSCLC 0.692% | COLO 205 colon -98.4% | K-562 leukemia 5.97% | MALME-3M melanoma -30.4% | MDA-MB-231 breast -62.2% | RXF 393 renal -25.3% | SF-295 CNS -44.1% | UACC-257 melanoma -31.5% | M14 melanoma 4.04%
inactive: 786-0 renal 18.1% | DU-145 prostate 15.5% | SF-268 CNS 17.2% | SF-539 CNS 19.4% | HCT-15 colon 14.1%

COc1ccc(OC)c(N(CCN2C(=O)c3ccccc3C2=O)C(=O)CCl)c1
active: HOP-62 NSCLC -3% | HOP-92 NSCLC -11.4% | NCI-H522 lung -73.3% | MALME-3M melanoma -36.4%
inactive: NCI-H23 lung 32.1% | NCI-H322M lung 97.7% | NCI-H460 lung 90.3% | A549/ATCC NSCLC 76% | 786-0 renal 38.6% | COLO 205 colon 80.6% | DU-145 prostate 86.1% | K-562 leukemia 102% | MDA-MB-231 breast 69.7% | RXF 393 renal 58.7% | SF-268 CNS 35.3% | SF-539 CNS 23.1% | UACC-257 melanoma 83% | M14 melanoma 84.2% | HCT-15 colon 80.3%

CCOC(=O)c1cnc2ccc(Cl)cc2c1NCCCN(C)C
inactive: NCI-H23 lung 22% | NCI-H322M lung 10.4% | HOP-92 NSCLC 41.1% | COLO 205 colon 31.4% | DU-145 prostate 19.2% | MDA-MB-231 breast 15.8% | HCT-15 colon 26.2%
active: HOP-62 NSCLC 8.63% | NCI-H460 lung 1.86% | NCI-H522 lung -17.5% | A549/ATCC NSCLC 4.15% | 786-0 renal 8.14% | K-562 leukemia 1.51% | MALME-3M melanoma -6.52% | RXF 393 renal -3.24% | SF-268 CNS 1.81% | SF-539 CNS -12.7% | UACC-257 melanoma -3.99% | M14 melanoma 2.88%

COC(=O)[C@H]1CCCN1C(=O)[C@H]1CCCN1C(=O)[C@H](Cc1c[nH]c2ccccc12)NC(=S)Nc1cc(C(F)(F)F)cc(C(F)(F)F)c1
active: COLO 205 colon -34.8% | MDA-MB-231 breast -38.5%
inactive: NCI-H23 lung 65.2% | NCI-H322M lung 78.4% | HOP-62 NSCLC 74.5% | NCI-H460 lung 22.1% | HOP-92 NSCLC 88.8% | NCI-H522 lung 68.6% | A549/ATCC NSCLC 35% | 786-0 renal 58.3% | DU-145 prostate 64.6% | K-562 leukemia 34.7% | MALME-3M melanoma 70.5% | RXF 393 renal 64.8% | SF-268 CNS 47.8% | SF-539 CNS 74.3% | UACC-257 melanoma 67.9% | M14 melanoma 56% | HCT-15 colon 70.4%
